These results are taken from PubChem BioAssay (NCATS).

Experiment [1] can be described thus: qHTS Assay for Identifying Gametocytocidal Compounds (AID 743244). Also: potency is read from the fitted curve at half-maximal effect. Particulars: P. falciparum 3D7 stage III-V gametocytes, alamarBlue, 72 h; max response: stronger effect = lower value. The method, boiled down: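 Viability read-out was resazurin reduction (alamarBlue, 24 h) measured at Ex 525/Em 598 nm. Beforehand, late-stage (III-V) 3D7 P. falciparum gametocytes at 20,000 cells/well were incubated with compound 72 h at 37C under 5% CO2.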
Background: qHTS replaces the single test concentration by a dilution series.

A short description of experiment [2]: qHTS profiling for inhibitors of Plasmodium falciparum (3D7) proliferation (AID 743322).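 Also: infected erythrocytes exposed to compound for 72 h before lysis; 100% = DMSO vehicle wells and 0% = 0.29 µM artemisinin.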 The settings on record: P. falciparum 3D7 proliferation; at 28.7 µM (top of the series) unless noted. In a few lines:
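Erythrocytes infected with P. falciparum (0.3% parasitemia, 2.5% hematocrit) incubated with compounds 72 h at 37 C, 5% CO2. Lysis with saponin/Triton buffer containing SYBR Green I, overnight at room temperature in the dark; DNA fluorescence (485/535 nm) normalised to 0.29 uM artemisinin and DMSO.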

The nature of experiment [3]: qHTS profiling for inhibitors of Plasmodium falciparum (DD2) proliferation (AID 743323; call rule not given here). The settings on record: lower = more inhibition; at 28.7 µM (top of the series) unless noted. In a few lines:
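SYBR Green fluorescence (ex 485, em 535 nm) of lysed cultures gives parasite DNA content; wells normalized to artemisinin (0.29 uM) and DMSO controls. Infected red cells: 0.3% parasitemia, 2.5% hematocrit, 72 h, 37 C.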

The nature of experiment [4]: qHTS profiling for inhibitors of Plasmodium falciparum (HB3) proliferation (AID 743324).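 Also: 100% = DMSO vehicle wells and 0% = artemisinin-treated control wells.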 Particulars: Plasmodium falciparum HB3 blood-stage proliferation; at 28.7 µM (top of the series) unless noted. In a few lines:
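P. falciparum HB3 grown in erythrocytes (0.3% parasitemia, 2.5% hematocrit final) with compound for 72 h at 37 C, 5% CO2. Parasite DNA detected by SYBR Green after saponin/triton lysis overnight; normalized to 0.29 uM artemisinin and DMSO.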

Experiment [5] is described as follows: qHTS for Inhibitors of ATXN expression: Validation (AID 588378). Also: potency is read from the fitted curve at half-maximal effect; nearly all actives have a fitted effect of over 75% in size. Particulars: cell-based ATXN2 expression reporter assay, luminescence. The method, boiled down: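 After a 2 h attachment and 24 h compound incubation, HEK293-ATXN2-FFLuc wells are read for fluorescence at 405 nm excitation/525 nm emission as a viability measure, then for Bright-Glo luminescence reflecting ATXN2 expression.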

In experiment [6] the target is Peroxisome proliferator-activated receptor gamma (Homo sapiens) (UniProt P37231). The experiment in a line: qHTS assay for small molecule agonists of peroxisome proliferator-activated receptor gamma signaling (AID 588536; active = well fitted curve in the direction sought with a large enough effect in the signal ratio, with a control signal flat, not every such curve was filed as active; the % refers to the signal ratio;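 also: 0% = DMSO basal wells and 100% = rosiglitazone at 2 µM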). Particulars: HEK293 PPARg-UAS-bla, beta-lactamase ratio, 16 h; series mostly up to 76.7 µM. The method, boiled down:
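PPAR-gamma-UAS-bla HEK293 cells in medium with 1% charcoal/dextran-treated FBS were exposed to compounds for 16 h at 37 C. Beta-lactamase activity was read with CCF4 substrate (405 nm excitation, 460/530 nm emission).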

The nature of experiment [7]: qHTS for Inhibitors of Plasmodium falciparum (DD2) proliferation (AID 504314).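 Also: parasite DNA measured by SYBR Green fluorescence after red cell lysis; plate controls were DMSO vehicle for no effect and artemisinin wells for full effect.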 The settings on record: P. falciparum Dd2 in erythrocytes, SYBR Green growth, 72 h; series mostly up to 6.11 µM. The method, boiled down: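 Erythrocytes infected with P. falciparum (0.3% parasitemia, 2.5% hematocrit final) were incubated with compounds for 72 h at 37C, 5% CO2. Parasite DNA was detected by SYBR Green I fluorescence after saponin/Triton lysis, normalized to artemisinin (0.29 uM) and DMSO controls.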

A short description of experiment [8]: qHTS for Inhibitors of Plasmodium falciparum (GB4) proliferation (AID 504315).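 Also: 0% = DMSO vehicle and -100% = 0.29 µM artemisinin control; nearly all actives have a fitted effect of over 50% in size.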 The settings on record: P. falciparum GB4 in erythrocytes, SYBR Green DNA, 72 h; series mostly up to 6.7 µM. In a few lines: (§1)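 Erythrocytes infected with P. falciparum line (0.3% parasitemia, 2.5% hematocrit final) incubated with compounds 72 h at 37 °C, 5% CO2; SYBR Green lysis buffer added, fluorescence read next day. Normalized to 0.29 uM artemisinin and DMSO.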

A short description of experiment [9]: qHTS for Inhibitors of Plasmodium falciparum (7G8) proliferation (AID 504316).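 Also: 0% = DMSO vehicle and -100% = 0.29 µM artemisinin full kill; nearly all actives have a fitted effect of over 65% in size.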 The settings on record: P. falciparum 7G8 in erythrocytes, SYBR Green DNA, 72 h; series mostly up to 6.7 µM. In a few lines:
as §1

Experiment [10] in a line: qHTS for Inhibitors of Plasmodium falciparum (HB3) proliferation (AID 504318).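 Also: 0% = DMSO vehicle and -100% = artemisinin control; nearly all actives have a fitted effect of over 60% in size.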 The settings on record: P. falciparum HB3 in erythrocytes, SYBR Green DNA, 72 h; series mostly up to 7.21 µM. The method, boiled down: as §1
Experiment [11] in a line: qHTS for Inhibitors of Plasmodium falciparum (CP250) proliferation (AID 504320).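 Also: plate controls were DMSO vehicle for no effect and 0.29 µM artemisinin control for full effect.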 Particulars: P. falciparum CP250 in erythrocytes, SYBR Green DNA, 72 h; series mostly up to 6.7 µM. In a few lines: as §1
For experiment [12], the target named is Glucocorticoid receptor (Homo sapiens) (UniProt P04150). The experiment in a line: qHTS assay for small molecule antagonists of glucocorticoid receptor signaling (AID 588533; active = well fitted inhibition curve with a large enough effect in the signal ratio, with a control signal flat, not every such curve was filed as active; the % refers to the signal ratio;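 also: cells stimulated with 2 nM dexamethasone as agonist; % is scaled to controls: 0 for no effect and ±100 for the full control effect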). Particulars: HeLa MMTV-bla, GRE beta-lactamase ratio, antagonist mode, 18 h; series mostly up to 76.8 µM. In a few lines:
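Antagonist-mode qHTS: compound titrations added to GRE-bla HeLa cells, then dexamethasone 2 nM final; 18 h, 37 C. CCF4 FRET fluorescence normalized to dexamethasone and DMSO; IC50 from Hill fit.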

Experiment [13] in a line: qHTS assay for small molecule agonists of the antioxidant response element (ARE) signaling pathway (AID 651741; active = well fitted activation curve with a large enough effect in the signal ratio; the % refers to the signal ratio; also: potency is read from the fitted curve at half-maximal effect). Particulars: HepG2 ARE-bla reporter, beta-lactamase FRET ratio, 16 h; series mostly up to 96 µM. In a few lines:
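CellSensor ARE-bla HepG2 cells (2,000/well) carrying ARE-driven beta-lactamase, exposed 16 h at 37 C. LiveBLAzer B/G FRET substrate added for 2 h at room temperature; fluorescence intensity read.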

A short description of experiment [14]: qHTS assay for small molecule agonists of the antioxidant response element (ARE) signaling pathway measured by Nrf2-dependant transcriptional activity (AID 720636; active = well fitted curve in the direction sought with a large enough effect in the repeat runs; an effect the other way counts as inactive or inconclusive;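 also: HepG2 cells with an ARE-driven luciferase reporter; % of control where 0% means no effect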). The settings on record: ARE-luc HepG2, Nrf2 luciferase reporter, 16 h; series mostly up to 92.4 µM. In a few lines: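 HepG2 ARE-luc reporter line, 1% dialyzed FBS; 6 hr attachment at 37 C, compound pinned in, 16 hr at 37 C/5% CO2; ONE-Glo, 30 min RT, luminescence read.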

The target in experiment [15] is Estrogen receptor (Homo sapiens) (UniProt P03372). The experiment in a line: qHTS assay for small molecule antagonists of estrogen receptor alpha signaling (AID 588513; active = well fitted curve in the direction sought with a large enough effect in the signal ratio, with a control signal flat, not every such curve was filed as active; the % refers to the signal ratio; also: potency is read from the fitted curve at half-maximal effect). Particulars: ER-alpha-UAS-bla HEK293, beta-lactamase ratio, antagonist mode; series mostly up to 76.9 µM. The method, boiled down:
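Antagonist-mode qHTS in ER-alpha-UAS-bla HEK 293 cells: compound titration, 0.5nM estradiol for 18 h, CCF4 fluorescence, Hill-derived IC50.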

The target of experiment [16] is Androgen receptor (Homo sapiens) (UniProt P10275). The experiment in a line: qHTS assay for small molecule antagonists of androgen receptor signaling (AID 588516; active = well fitted curve in the direction sought with a large enough effect in the signal ratio, with a control signal flat, not every such curve was filed as active; the % refers to the signal ratio; also: potency is read from the fitted curve at half-maximal effect). The settings on record: AR-UAS-bla HEK293, beta-lactamase ratio, antagonist mode, 16 h; series mostly up to 76.8 µM. The method, boiled down: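 Compounds tested in titration against 10 nM R1881 in AR-responsive bla reporter HEK 293 cells; CCF4 fluorescence (460/530 nm) after 16 h exposure gave IC50 and efficacy.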

Experiment [17] can be described thus: qHTS assay for small molecule agonists of retinoid X receptor alpha signaling (AID 588544; calls by dose curve; also: potency is read from the fitted curve at half-maximal effect). The settings on record: HEK293T RXRa-UAS-bla, beta-lactamase reporter, 18 h; 530 nm emission.
Experiment [18] deals with Retinoic acid receptor RXR-alpha (Homo sapiens) (UniProt P19793). The experiment is described as above. The settings on record: HEK293T RXRa-UAS-bla, beta-lactamase reporter, 18 h; series mostly up to 76.7 µM.
Experiment [19] is described as follows: MultiTox-Fluor Cytotoxicity Assay - LYMP1-001 - Live Cells (AID 947).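 Also: 0% = DMSO only and full inhibition = tetraoctylammonium bromide control.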 The settings on record: LYMP1-001 lymphoblastoid cells, live-cell protease fluorescence viability; series mostly up to 92.2 µM.
The nature of experiment [20]: Cell Viability - LYMP2-005 (AID 967).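 Also: plate controls were DMSO only for no effect and 92 µM tetraoctylammonium bromide control for full effect.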 The settings on record: LYMP2-005 lymphoblastoid cell viability; series mostly up to 92.2 µM. The method, boiled down: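 Luciferase-based ATP quantitation served as the viability measure in human lymphoblastoid LYMP2-005 cells exposed to test compounds for 24 h at 37 C in complete culture medium. Potency (AC50) was obtained by fitting concentration-response curves with the Hill equation.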

Each structure is given as a SMILES string. Records with an inconclusive call do not appear. The source made the active and inactive calls. Unless noted, calls follow the shape of the dose curve; as a rule, active = well fitted curve in the direction sought with a large enough effect; inconclusive = small, poorly fitted or top-dose-only effect, or another doubt; inactive = no such curve, though single readings can be large; an effect the other way counts as inactive or inconclusive.

Chain of Peroxisome proliferator-activated receptor gamma (Homo sapiens) (P37231 whole entry, looked up): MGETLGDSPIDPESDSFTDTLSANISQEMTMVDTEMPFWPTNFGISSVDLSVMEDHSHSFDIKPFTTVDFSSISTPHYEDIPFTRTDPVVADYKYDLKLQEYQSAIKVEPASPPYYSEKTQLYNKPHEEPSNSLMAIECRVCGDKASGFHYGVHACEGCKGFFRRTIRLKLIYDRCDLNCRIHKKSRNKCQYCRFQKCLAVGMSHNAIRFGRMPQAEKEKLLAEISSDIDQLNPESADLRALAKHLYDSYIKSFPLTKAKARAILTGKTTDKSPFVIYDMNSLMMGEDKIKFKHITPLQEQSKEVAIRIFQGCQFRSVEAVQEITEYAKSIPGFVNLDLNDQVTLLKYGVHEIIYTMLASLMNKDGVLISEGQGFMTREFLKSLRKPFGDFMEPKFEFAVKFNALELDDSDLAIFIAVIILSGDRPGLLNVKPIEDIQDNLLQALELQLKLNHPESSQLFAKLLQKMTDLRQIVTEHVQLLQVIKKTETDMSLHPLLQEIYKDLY
Chain of Glucocorticoid receptor (Homo sapiens) (P04150 whole entry, looked up): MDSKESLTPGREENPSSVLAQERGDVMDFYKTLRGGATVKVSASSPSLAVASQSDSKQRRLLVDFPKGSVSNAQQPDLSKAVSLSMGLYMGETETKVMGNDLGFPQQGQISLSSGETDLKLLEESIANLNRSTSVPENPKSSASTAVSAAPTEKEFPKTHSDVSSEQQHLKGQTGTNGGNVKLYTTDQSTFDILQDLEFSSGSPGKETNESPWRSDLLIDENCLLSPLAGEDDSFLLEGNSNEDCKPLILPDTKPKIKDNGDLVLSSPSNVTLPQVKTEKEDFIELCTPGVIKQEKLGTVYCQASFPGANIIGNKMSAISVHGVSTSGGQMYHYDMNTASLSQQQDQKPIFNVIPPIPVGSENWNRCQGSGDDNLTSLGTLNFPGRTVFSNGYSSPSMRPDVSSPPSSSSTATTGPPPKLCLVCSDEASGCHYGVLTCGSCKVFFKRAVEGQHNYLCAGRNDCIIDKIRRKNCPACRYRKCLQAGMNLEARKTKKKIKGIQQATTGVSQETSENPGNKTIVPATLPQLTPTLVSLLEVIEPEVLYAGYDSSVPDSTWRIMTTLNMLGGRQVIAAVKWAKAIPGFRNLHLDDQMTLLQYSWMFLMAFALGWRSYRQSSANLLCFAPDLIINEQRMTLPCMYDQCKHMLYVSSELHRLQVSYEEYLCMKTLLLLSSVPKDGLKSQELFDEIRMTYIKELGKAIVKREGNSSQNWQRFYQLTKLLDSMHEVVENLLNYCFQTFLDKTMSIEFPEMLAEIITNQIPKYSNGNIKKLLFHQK
Chain of Estrogen receptor (Homo sapiens) (P03372 whole entry, looked up): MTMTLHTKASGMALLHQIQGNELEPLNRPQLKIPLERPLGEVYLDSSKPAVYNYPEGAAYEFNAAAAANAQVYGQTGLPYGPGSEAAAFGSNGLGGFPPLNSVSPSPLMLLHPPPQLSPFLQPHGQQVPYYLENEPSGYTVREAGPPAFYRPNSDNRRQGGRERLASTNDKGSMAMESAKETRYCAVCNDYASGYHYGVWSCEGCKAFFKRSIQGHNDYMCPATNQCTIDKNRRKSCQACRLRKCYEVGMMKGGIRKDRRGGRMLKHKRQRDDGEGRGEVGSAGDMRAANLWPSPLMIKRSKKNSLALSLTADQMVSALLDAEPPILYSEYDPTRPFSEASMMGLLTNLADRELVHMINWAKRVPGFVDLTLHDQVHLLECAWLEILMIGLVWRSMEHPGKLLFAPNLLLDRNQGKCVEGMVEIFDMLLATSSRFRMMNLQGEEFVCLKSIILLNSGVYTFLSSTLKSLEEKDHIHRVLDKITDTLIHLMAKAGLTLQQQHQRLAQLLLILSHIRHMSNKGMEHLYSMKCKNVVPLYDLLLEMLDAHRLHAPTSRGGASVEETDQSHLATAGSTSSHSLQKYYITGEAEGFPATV
Chain of Retinoic acid receptor RXR-alpha (Homo sapiens) (P19793 whole entry, looked up): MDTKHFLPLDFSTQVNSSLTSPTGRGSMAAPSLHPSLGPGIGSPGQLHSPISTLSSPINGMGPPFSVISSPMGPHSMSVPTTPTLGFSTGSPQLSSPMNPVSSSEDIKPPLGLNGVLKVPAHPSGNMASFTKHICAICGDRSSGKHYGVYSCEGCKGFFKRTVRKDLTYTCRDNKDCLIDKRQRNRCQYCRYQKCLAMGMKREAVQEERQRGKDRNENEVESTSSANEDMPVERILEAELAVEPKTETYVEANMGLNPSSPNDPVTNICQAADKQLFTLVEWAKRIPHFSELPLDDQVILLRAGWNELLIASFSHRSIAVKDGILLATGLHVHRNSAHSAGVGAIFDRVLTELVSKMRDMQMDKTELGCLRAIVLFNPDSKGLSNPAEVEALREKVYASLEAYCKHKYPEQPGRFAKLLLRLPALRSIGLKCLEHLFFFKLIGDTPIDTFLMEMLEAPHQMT
Chain of Androgen receptor (Homo sapiens) (P10275 whole entry, looked up): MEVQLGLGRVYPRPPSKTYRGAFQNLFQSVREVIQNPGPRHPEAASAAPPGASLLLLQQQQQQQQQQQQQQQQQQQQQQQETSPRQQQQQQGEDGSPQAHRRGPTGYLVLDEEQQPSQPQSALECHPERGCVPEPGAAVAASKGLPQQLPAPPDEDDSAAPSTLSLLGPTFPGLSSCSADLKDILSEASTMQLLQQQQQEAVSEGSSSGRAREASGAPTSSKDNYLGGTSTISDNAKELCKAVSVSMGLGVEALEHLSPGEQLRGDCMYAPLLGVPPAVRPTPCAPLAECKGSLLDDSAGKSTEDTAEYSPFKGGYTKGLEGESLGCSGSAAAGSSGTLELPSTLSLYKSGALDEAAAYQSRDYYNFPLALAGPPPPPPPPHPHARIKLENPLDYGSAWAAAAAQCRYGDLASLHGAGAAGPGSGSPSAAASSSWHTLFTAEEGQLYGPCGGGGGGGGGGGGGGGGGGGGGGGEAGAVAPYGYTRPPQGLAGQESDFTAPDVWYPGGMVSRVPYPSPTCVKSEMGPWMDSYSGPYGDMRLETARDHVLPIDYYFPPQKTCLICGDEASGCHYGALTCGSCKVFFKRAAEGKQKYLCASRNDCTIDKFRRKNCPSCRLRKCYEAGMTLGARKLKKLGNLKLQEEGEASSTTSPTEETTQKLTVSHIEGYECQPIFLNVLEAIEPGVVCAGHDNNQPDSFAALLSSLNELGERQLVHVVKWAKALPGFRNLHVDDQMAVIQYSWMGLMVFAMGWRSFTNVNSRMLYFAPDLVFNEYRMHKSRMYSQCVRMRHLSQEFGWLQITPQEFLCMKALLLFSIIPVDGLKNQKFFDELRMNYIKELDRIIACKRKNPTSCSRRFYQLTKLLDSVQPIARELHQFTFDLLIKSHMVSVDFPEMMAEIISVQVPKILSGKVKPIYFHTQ

As for `C[C@@H]1CC[C@H]2[C@@H](C)C(=O)O[C@@H]3OC4(C)CC[C@@H]1C32OO4` (some centres undefined), in experiment [1], the Potency is 0.136 µM (active). Further, the remaining parasite growth % (stronger effect = lower value) in experiment [2] is -0.139% [at 57.5 µM]. This compound gave an activity, percent of control in experiment [3] of 0.0598% [at 57.5 µM]. Also, the remaining proliferation (% of control), lower = more inhibition in experiment [4] worked out at 0.0815% [at 57.5 µM].

For `CC[C@@H](CO)Nc1nc(NCc2ccccc2)c2ncn(C(C)C)c2n1`, the Potency in [5] is 31.6 µM (active).

Regarding `C#CCN1CC(=O)N(COC(=O)[C@@H]2[C@@H](C=C(C)C)C2(C)C)C1=O`, the Potency entry in experiment [6] was “inactive”.

With `CCC1CN2CCC1CC2[C@@H](Oc1cc2ccccc2c2ccccc12)c1ccnc2ccc(O)cc12` (some centres undefined), the compound was classed as inactive in experiment [7], in experiment [8], in experiment [9], in experiment [10] and in experiment [11].

For the compound `CC(C)=CC1C(C(=O)OCc2coc(Cc3ccccc3)c2)C1(C)C` (centres undefined), the Potency entry in experiment [12], in experiment [6] and in experiment [14] was “inactive” in each case. In addition, the Potency in experiment [13] is 61.1 µM (active).

On to `CC(C)N(C(=O)CCl)c1ccccc1`, for which the Potency was 15.8 µM [inhibitor] (active) in experiment [15] and 39.8 µM (active) in experiment [16].

Take `O=C(NC(=O)c1c(F)cccc1F)Nc1ccc(Cl)cc1`: the Potency result in experiment [15] was “inactive”. In experiment [17], the max response was -17.2%. Further, in [18], the Potency is 15.8 µM (active).

Take `CN1[C@H]2CC(OC(=O)[C@H](CO)c3ccccc3)C[C@H]1[C@H]1O[C@H]12` (some centres undefined): the Potency result in [19] and in experiment [20] was “inactive” throughout.

With `CCCCN(CC)c1c([N+](=O)[O-])cc(C(F)(F)F)cc1[N+](=O)[O-]`, the Potency entry in experiment [12] and in experiment [14] was “inactive” in each case.
